Common to all, as to assay: yeast three-hybrid, YBZ-1, SC-Leu-His + 0.5 mM 3-AT, 4 days
Conditions in all cases: tags: N-Gal4 AD-HA kept; label: inside an RPR1-promoter hybrid RNA with tandem MS2 sites; ssRNA

Test [1] addresses PUM1 PUF domain R7-RRD (Homo sapiens, UniProt Q14671 828-1176, S1079R;N1080R;E1083D). The gist of the method: (§1)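 The interaction score is the log change in variant frequency from input to selection. Scores were computed in log2 with a pseudocount of 1 for absent variants, using Illumina sequencing of PCR-amplified repeat regions. The input came from four days on SC-Leu and the selection from four days on SC-Leu-His + 0.5 mM 3-AT. The cells were strain YBZ-1 (LexA–MS2 coat fusion, HIS3 reporter) co-expressing Pumilio-1 PUF domain libraries and matching RNA elements from a centromeric plasmid.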

The target in test [2] is PUM1 PUF domain R1-RSN (Homo sapiens, UniProt Q14671 828-1176, S863R;R864S;Q867N). The method in brief:
as §1

Test [3] addresses PUM1 PUF domain R1-RYT (Homo sapiens, UniProt Q14671 828-1176, S863R;R864Y;Q867T). The method in brief:
as §1

The target in test [4] is PUM1 PUF domain R3-QFR (Homo sapiens, UniProt Q14671 828-1176, C935Q;R936F;Q939R). The gist of the method: as §1
In test [5] the target is PUM1 PUF domain R3-GRS (Homo sapiens, UniProt Q14671 828-1176, C935G;Q939S). The method in brief:
as §1

Test [6] concerns the target PUM1 PUF domain R3-RSY (Homo sapiens, UniProt Q14671 828-1176, C935R;R936S;Q939Y). The gist of the method: as §1
In test [7] the target is PUM1 PUF domain R3-RAL (Homo sapiens, UniProt Q14671 828-1176, C935R;R936A;Q939L). The gist of the method:
as §1

In test [8] the target is PUM1 PUF domain R3-VCK (Homo sapiens, UniProt Q14671 828-1176, C935V;R936C;Q939K). The method in brief:
as §1

The target of test [9] is PUM1 PUF domain R5-ERA (Homo sapiens, UniProt Q14671 828-1176, C1007E;Q1011A). The gist of the method: as §1
Test [10] concerns the target PUM1 PUF domain R2-RRM (Homo sapiens, UniProt Q14671 828-1176, N899R;Y900R;Q903M). The gist of the method: as §1
Test [11] concerns the target PUM1 PUF domain R2-DFE (Homo sapiens, UniProt Q14671 828-1176, N899D;Y900F;Q903E). The gist of the method:
as §1

With “GGCUAGAACUAGUGGAUCCCCCGGCGCCCGGCGGCUCGAGCCCGGGUAAGUCUAAAUAGUCUGCAUGCCGCCGGGCGCCAUGCCUGCAGGUCGACUCUAGAAAACAUG”, in [1], the binding signal is 2.84 log2 enrichment (interaction score).
Turning to “GGCUAGAACUAGUGGAUCCCCCGGCGCCCGGCGGCUCGAGCCCGGGUAAGUGUAAAUCGUCUGCAUGCCGCCGGGCGCCAUGCCUGCAGGUCGACUCUAGAAAACAUG”, the binding signal in test [2] was 5.16 log2 enrichment (interaction score); in test [3] it was 5.12 log2 enrichment (interaction score).
Consider “GGCUAGAACUAGUGGAUCCCCCGGCGCCCGGCGGCUCGAGCCCGGGUAAGUGUAACUAGUCUGCAUGCCGCCGGGCGCCAUGCCUGCAGGUCGACUCUAGAAAACAUG”, for which the binding signal in test [4] is 7.11 log2 enrichment (interaction score).
Take “GGCUAGAACUAGUGGAUCCCCCGGCGCCCGGCGGCUCGAGCCCGGGUAAGUGUAAAUGGUCUGCAUGCCGCCGGGCGCCAUGCCUGCAGGUCGACUCUAGAAAACAUG”: the binding signal in test [2] is 2.27 log2 enrichment (interaction score); in [3], 0.45 log2 enrichment (interaction score).
Consider “GGCUAGAACUAGUGGAUCCCCCGGCGCCCGGCGGCUCGAGCCCGGGUAAGUGUAAUUAGUCUGCAUGCCGCCGGGCGCCAUGCCUGCAGGUCGACUCUAGAAAACAUG”, for which the binding signal is 1.26 log2 enrichment (interaction score) in test [5], 2.82 log2 enrichment (interaction score) in test [6], 3.32 log2 enrichment (interaction score) in test [7] and 2.57 log2 enrichment (interaction score) in test [8].
Consider “GGCUAGAACUAGUGGAUCCCCCGGCGCCCGGCGGCUCGAGCCCGGGUAAGUGUCAAUAGUCUGCAUGCCGCCGGGCGCCAUGCCUGCAGGUCGACUCUAGAAAACAUG”, for which the binding signal in test [9] is 0.84 log2 enrichment (interaction score).
Regarding “GGCUAGAACUAGUGGAUCCCCCGGCGCCCGGCGGCUCGAGCCCGGGUAAGUGUGAAUAGUCUGCAUGCCGCCGGGCGCCAUGCCUGCAGGUCGACUCUAGAAAACAUG”, the binding signal in test [9] was 2.24 log2 enrichment (interaction score).
In the case of “GGCUAGAACUAGUGGAUCCCCCGGCGCCCGGCGGCUCGAGCCCGGGUAAGUGUAAAGAGUCUGCAUGCCGCCGGGCGCCAUGCCUGCAGGUCGACUCUAGAAAACAUG”, the binding signal in [10] is 2.71 log2 enrichment (interaction score); in test [11] it was 7.89 log2 enrichment (interaction score).
